Source: PubChem BioAssay
PREPL inh – PREPL enzyme inhibitors, primary screen, biochemical, fluorescence polarization. Prolyl endopeptidase-like (Homo sapiens), Q4J6C6. recombinant PREPL, fluorescence polarization activity-based probe. inhibition, % at 5.96 µM. hit rate 0.68% among 320,000. AID 2751, 2010; in the data active means inhibition above about 43%;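 further: 0% = enzyme with DMSO and 100% = wells lacking enzyme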
AI-2 QS modul – Vibrio harveyi AI-2 quorum sensing modulators, primary screen, JMH597 strain, luminescence/OD600 ratio. Vibrio harveyi JMH597 AI-2 luminescence/OD600 ratio, 9 h; hits give low values; strain lacks LuxN and CqsS sensors; 0 = neutral-control median. activity change, % at 7.5 µM. hit rate 0.4% among 300,000. AID 2094, 2009; in the data active means activity change below about -75%, passing the limit was not always enough;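 further: luminescence divided by OD600 gain over 9 h not by final OD600 alone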
CHT allo act – CHT positive allosteric modulators, primary screen, cell-based, membrane potential dye, choline EC20; High affinity choline transporter 1 (Homo sapiens), Q9GZV3; AID 488977, 2010; B-score at 10 µM; CHT-expressing cells; hits give high values; LV-AA mutant CHT in HEK293 cells; hit rate 0.49% among 310,000;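 active means initial fluorescence not abnormally high and integrated response B-score, plate-corrected, over 3 SD above library mean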
CHT inh – inhibitors of human choline transporter CHT. High affinity choline transporter 1 (Homo sapiens), Q9GZV3. B-score at 10 µM. hit rate 0.86% among 310,000. CHT-expressing cells, membrane potential dye, choline response; hits give low values;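 active means B-score over 3 SD under the library average, and starting fluorescence ratio not unusually high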;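 further: choline stimulus applied at its EC90 after an EC20 pre-addition; B-score computed on integrated fluorescence ratio after choline addition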
ALR inh – inhibitors of human ALR sulfhydryl oxidase, primary screen, biochemical, H2O2 detection, HRP-luminol luminescence, single point; purified ALR, DTT oxidation; inhibition, % (test concentration not listed); hit rate 3.8% among 290,000; AID 485317, 2010;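 active means mean replicate inhibition above about 79%, with every replicate also reaching it, limit read from the data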
Target sequence (P55789 whole entry, looked up): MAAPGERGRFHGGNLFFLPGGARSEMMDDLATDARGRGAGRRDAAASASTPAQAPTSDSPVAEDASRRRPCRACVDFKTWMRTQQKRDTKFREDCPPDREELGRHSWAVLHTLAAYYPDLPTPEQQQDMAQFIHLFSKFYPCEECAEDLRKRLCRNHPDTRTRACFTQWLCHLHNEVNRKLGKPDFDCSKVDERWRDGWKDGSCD
Starred values were filed as active, the others as inactive; i = inactive; . = no result shown. Rows were chosen to be rich in hits. Some 5% of all compounds tested hit in one or more screens of this group.

SMILES	PREPL inh	AI-2 QS modul	CHT allo act	CHT inh	ALR inh
Cc1ccc(C2C(C(=O)c3cc4ccccc4o3)=C(O)C(=O)N2c2cc(C)on2)cc1 (centres undefined)	38.2	27.5	i	i	97.9*
COC(=O)c1ccc(C2C(C(=O)c3ccc(C)o3)=C(O)C(=O)N2c2cc(C)on2)cc1 (centres undefined)	-3.3	13.7	i	i	91.2*
O=S(=O)(Nc1nc(-c2ccccc2)cs1)c1cc(Cl)ccc1Cl	11.3	18.1	i	i	90.4*
C=CCNC(=O)c1onc(CSc2ccc(C)c(C)c2)c1C(=O)O	7.8	-3.0	i	i	98.3*
Cc1ccc2occ(/C=N/NC(=O)c3ccc(O)cc3)c(=O)c2c1	.	4.4	i	i	97.7*
CC(C)CNC(=S)N1CCC(NC(=O)c2ccco2)CC1	-0.4	11.7	i	i	-18.5
COc1ccccc1CN1CC(C(=O)NCCN2CCOC2=O)CCC1=O (centres undefined)	.	6.7	i	i	-12.4
On1ccccc1=S	3.3	.	i	i	92.4*
COc1cnc(-c2ccccn2)nc1Sc1ccccc1	24.9	41.0	i	i	95.9*
Cc1c(C(=O)N2CCN(c3ncccn3)CC2)oc2c(Cl)cccc12	-5.2	11.3	i	i	-4.6
COc1cc(OC)cc(C(=O)NC(=S)NNC(=O)c2cnccn2)c1	-3.6	-30.2	i	i	16.5
O=C(CSCc1nc2ccccc2[nH]1)N1CCN(c2cccc(Cl)c2)CC1	-8.3	16.3	i	i	.
O=C(O)c1ccccc1C(=O)NCC(O)COc1ccc(Cl)cc1 (centres undefined)	-3.5	-13.6	i	i	3.3
O=C(CSCc1cnn(-c2ccccc2)c1-n1cccc1)NCc1ccccn1	4.7	-10.3	i	i	81.4*
COc1ccc(C(=O)NNC(=S)NC(=O)c2ccco2)cc1	0.0	-149.5*	i	i	30.9
Cc1cc(SCC(=O)N/N=C/c2ccc(O)c(O)c2O)c(C)cc1Br	0.9	-0.1	i	i	95.2*
C/C(=C\c1ccc(N)cc1)c1nc2ccccc2[nH]1	5.3	6.9	i	i	98.9*
Cc1ccc(NC(=O)COC(=O)CSC(=S)N2CCOCC2)cc1	12.0	-3.7	i	i	98.3*
COc1ccc(C(CNC(=O)c2ccc(OCc3c(C)noc3C)cc2)N2CCCC2)cc1 (centres undefined)	-22.9	.	.	.	-18.6
Cc1ccc(NC(=O)CNC(=O)CC23CC4CC(CC(C4)C2)C3)c(O)c1	10.7	26.7	i	i	.
Cc1ccc(SCC(=O)NC2CCS(=O)(=O)C2)cc1C (centres undefined)	3.3	.	.	.	99.1*
CCCCn1c(N)c(N(CCOC)C(=O)c2ccc3c(c2)C(=O)N(c2cc(C)ccc2C)C3=O)c(=O)[nH]c1=O	1.6	0.2	i	i	-3.2
C=CCNC(=O)c1onc(CSc2cc(C)cc(C)c2)c1C(=O)O	8.2	28.5	i	i	1.3
CCOc1ccc(NC(=O)N(C2CCCCCC2)C2CCN(C(C)=O)CC2)cc1	6.9	11.6	i	i	-59.9
O=C(Cc1ccc(Cl)cc1)Nc1ccc2c(c1)C(=O)NC2=O	-16.1	-2.2	i	i	1.0
SMILES	PREPL inh	AI-2 QS modul	CHT allo act	CHT inh	ALR inh
O=C(NNC(=O)c1cnccn1)c1ccc(Cl)c(Cl)c1	-7.4	-287.9*	i	i	-2.7
Cc1ccc(CNC(=O)CCCC(=O)c2ccccc2)cc1	-14.0	7.8	i	i	-4.5
Oc1ccc(-c2nc3ccccc3s2)c(O)c1	-34.1	0.6	i	i	27.2
CC(C)C(C(=O)O)N1C(=O)/C(=C/C=C/c2ccco2)SC1=S (centres undefined)	34.6	-2.9	i	i	98.9*
O=C(CSc1ncnc2ccccc12)NCC(=O)c1ccccc1	-3.1	.	i	i	96.9*
Nn1c(SCC(=O)Nc2cccc(C(F)(F)F)c2)nncc1=O	-0.9	9.6	i	i	97.4*
Cc1ccc(Cl)cc1N1CCN(C(=O)c2ccccc2SCC(=O)N2CCCC2)CC1	15.4	.	.	.	.
CCOC(=O)c1c(N2CCN(c3ccccc3)CC2)cc(C)nc1C	.	2.5	i	i	96.9*
Cc1nc(SCC(=O)c2ccc(F)cc2)c([N+](=O)[O-])[nH]1	19.1	7.7	i	i	93.3*
COc1ccccc1N(Cc1ccccc1)S(=O)(=O)c1cc(C(=O)O)ccc1Cl	-11.9	-2.4	i	i	92.1*
COc1ccc(CCNC(=O)c2cccs2)cc1	4.6	23.8	i	i	0.4
O=C(NNC(=O)c1ccco1)c1ccc(NS(=O)(=O)c2cccs2)cc1	0.3	.	i	i	2.5
COc1ccc(C2=NS(=O)(=O)N(C)C(C(=O)N3CCOCC3)=C2)cc1OC	0.8	15.8	i	i	-12.4
CNC(=S)N1CCN(c2ccc(OC)cc2)CC1	5.4	14.7	i	i	96.0*
O=C(c1ccco1)N1N=C(c2ccc(Br)cc2)CC1(O)C(F)(F)F (centres undefined)	-8.8	12.7	i	i	-3.3
CN(c1ccccc1)S(=O)(=O)c1ccc(C(=O)Nc2nnc(C3=COCCO3)o2)cc1	6.9	66.3	i	i	97.8*
O=C(OCc1csc(-c2ccccc2)n1)c1cccs1	12.3	12.7	i	i	-23.2
OCC[C@@H]1C[C@@H](O)[C@H](O)[C@@]2(CCCc3ccccc3O2)O1	11.1	7.8	i	i	14.1
COc1ccc(CC(=O)NC2CC(C)(C)NC(C)(C)C2)cc1OC	10.8	5.5	i	i	-3.0
O=C1/C(=C/c2cccnc2)SC(=S)N1Nc1ccccc1	-11.4	17.3	i	i	92.3*
COC(=O)CSc1nc2sc3c(c2c(=O)n1C1CCCCC1)CCN(C)C3	4.9	21.1	8.85*	i	91.9*
O=C(COC(=O)Cc1cccc(F)c1)NCCc1ccccc1	-2.1	.	.	.	-2.8
CS(=O)(=O)c1ccc(S(=O)CC(=O)OCc2ccccc2)c([N+](=O)[O-])c1 (centres undefined)	.	94.6	.	.	.
O=C(CCl)Nc1ccc(-c2ccccc2)cc1	6.3	-13.6	i	i	.
COc1ccc(-n2c(SCC(=O)Nc3ccc(Cl)cc3)nc(O)c(Cc3ccccc3)c2=O)cc1	3.2	11.8	i	i	55.8
Cc1ccc(C)c(S(=O)(=O)c2c(C)cc(C)[nH]c2=O)c1	-0.9	10.0	i	i	-1.3
CN(C)c1ccc(C=Nc2ccc(N(C)C)cc2)cc1	37.7	47.0	i	i	96.8*
Cc1cc(C)c(NC(=O)CN2CCN(C)CC2)c(C)c1	-1.6	26.6	i	i	.
O=C(NNC(=S)Nc1ccc(Cl)c(Cl)c1)c1cccc([N+](=O)[O-])c1	17.2	16.2	i	i	97.6*
NC(=O)CCCn1c(C(=O)c2ccc(Cl)cc2)c2ccc([N+](=O)[O-])cc2[n+]1[O-]	15.4	8.7	i	i	-56.4
